Results reported in PubChem BioAssay (Tox21).
“And” between values parts separate entries of the source, which are not always exact repeats. Equal entries are not always repeated. Inconclusive results are not listed. Where a structure was tested more than once in an assay, its records may differ in their call. The source made the active and inactive calls. Unless noted, calls follow the shape of the full dose curve.

Key:
[1] = Nuclear factor erythroid 2-related factor 2/antioxidant responsive element (Nrf2/ARE) small molecule agonists: luciferase reporter gene qHTS assay in human keratinocytes (AID 1919969); also: nearly all actives have a fitted effect of over 35% in size; also: potency is read from the fitted curve at half-maximal effect
[2] = target: KiSS-1 receptor (Homo sapiens) (UniProt Q969F8); assay: Human kisspeptin (KISS1R) small molecule agonists, calcium flux assay in KISS1R-HEK293 cells (AID 1920064; active = well fitted activation curve with a large enough effect in the repeat runs; also: potency is read from the fitted curve at half-maximal effect)
KiSS-1 receptor (Homo sapiens), sequence (Q969F8 whole entry, looked up): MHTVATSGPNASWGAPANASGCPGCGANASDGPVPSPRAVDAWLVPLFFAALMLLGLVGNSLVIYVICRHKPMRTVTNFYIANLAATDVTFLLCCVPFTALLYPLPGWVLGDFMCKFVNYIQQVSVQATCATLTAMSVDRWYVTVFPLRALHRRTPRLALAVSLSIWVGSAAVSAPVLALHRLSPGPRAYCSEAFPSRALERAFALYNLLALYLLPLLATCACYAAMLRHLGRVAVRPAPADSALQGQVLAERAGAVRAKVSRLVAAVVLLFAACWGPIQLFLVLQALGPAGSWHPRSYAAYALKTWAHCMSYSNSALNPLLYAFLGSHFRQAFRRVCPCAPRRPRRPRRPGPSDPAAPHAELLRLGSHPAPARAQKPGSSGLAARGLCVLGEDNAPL
Outline: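 Agonist mode: intracellular calcium rise tracked at 1 s intervals over 3 min (480/540 nm) immediately after compound addition to dye-loaded KISS1R-HEK293 stable cells. Each compound tested at 15 concentrations in triplicate.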

[3] = p53 small molecule agonists, cell-based qHTS assay with human liver microsomes: qHTS cell viability counter screen (AID 1963579); also: nearly all actives have a fitted effect of over 45% in size; also: potency is read from the fitted curve at half-maximal effect
Outline: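 After the 460/530 nm beta-lactamase read, CellTiter-Glo was added to the same wells and luminescence measured after 30 min at room temperature, giving viability of p53RE-bla cells treated 16 h with compounds plus microsomes and NADPH.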

[4] = p53 small molecule agonists, cell-based qHTS assay (AID 1963582; active = well fitted activation curve with a large enough effect in the signal ratio in the repeat runs, not every such curve was filed as active; the % refers to the signal ratio)
Outline: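 Read-out is beta-lactamase FRET fluorescence after 2 h at room temperature with LiveBLAzer B/G substrate. p53 response element-bla cells were treated 16 h at 37 C with compounds in DMSO, added 5 h after seeding.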

[5] = target: 5-hydroxytryptamine receptor 2A (Homo sapiens) (UniProt P28223); assay: 5-hydroxytryptamine receptor 2A (HTR2A) small molecule antagonists, cell-based qHTS assay (AID 1963586); also: nearly all actives have a fitted effect of over 45% in size; also: potency is read from the fitted curve at half-maximal effect
5-hydroxytryptamine receptor 2A (Homo sapiens), sequence (P28223 whole entry, looked up): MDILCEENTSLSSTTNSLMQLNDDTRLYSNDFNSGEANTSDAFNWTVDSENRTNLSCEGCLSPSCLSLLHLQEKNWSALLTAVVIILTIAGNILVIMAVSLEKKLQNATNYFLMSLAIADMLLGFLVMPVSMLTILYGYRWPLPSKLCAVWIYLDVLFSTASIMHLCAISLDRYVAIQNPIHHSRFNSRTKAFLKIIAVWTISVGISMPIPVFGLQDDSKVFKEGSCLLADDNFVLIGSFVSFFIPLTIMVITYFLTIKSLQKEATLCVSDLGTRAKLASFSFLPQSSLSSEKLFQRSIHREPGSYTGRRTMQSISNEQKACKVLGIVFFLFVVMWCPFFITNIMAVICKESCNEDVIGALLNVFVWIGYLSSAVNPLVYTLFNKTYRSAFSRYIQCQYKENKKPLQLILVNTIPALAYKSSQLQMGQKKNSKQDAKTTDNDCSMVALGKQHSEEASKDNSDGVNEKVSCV
Outline: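 CHO cells stably expressing human HTR2A were plated for 18 h at 37 C, then loaded with calcium dye for 1 h. Compounds were preincubated 5 min at room temperature before DOI (4 nM solution) was added. Kinetic fluorescence was read for 3 min.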

[6] = target: 5-hydroxytryptamine receptor 2A (Homo sapiens) (UniProt P28223); assay: 5-hydroxytryptamine receptor 2A (HTR2A) small molecule agonists, cell-based qHTS assay (AID 1963587); also: nearly all actives have a fitted effect of over 30% in size; also: potency is read from the fitted curve at half-maximal effect
Outline: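 HTR2A-CHO cells, plated 18 h at 37 C/5% CO2, dye-loaded 1 h at 37 C; compounds in DMSO added by pin tool (agonist mode). Intracellular calcium flux read as kinetic fluorescence on FDSS over 2 min at 1 s intervals.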

[7] = target: Muscarinic acetylcholine receptor M1 (Homo sapiens) (UniProt P11229); assay: Cholinergic receptor muscarinic 1 (CHRM1) small molecule antagonists, cell-based qHTS assay (AID 1963588); also: nearly all actives have a fitted effect of over 40% in size; also: potency is read from the fitted curve at half-maximal effect
Muscarinic acetylcholine receptor M1 (Homo sapiens), sequence (P11229 whole entry, looked up): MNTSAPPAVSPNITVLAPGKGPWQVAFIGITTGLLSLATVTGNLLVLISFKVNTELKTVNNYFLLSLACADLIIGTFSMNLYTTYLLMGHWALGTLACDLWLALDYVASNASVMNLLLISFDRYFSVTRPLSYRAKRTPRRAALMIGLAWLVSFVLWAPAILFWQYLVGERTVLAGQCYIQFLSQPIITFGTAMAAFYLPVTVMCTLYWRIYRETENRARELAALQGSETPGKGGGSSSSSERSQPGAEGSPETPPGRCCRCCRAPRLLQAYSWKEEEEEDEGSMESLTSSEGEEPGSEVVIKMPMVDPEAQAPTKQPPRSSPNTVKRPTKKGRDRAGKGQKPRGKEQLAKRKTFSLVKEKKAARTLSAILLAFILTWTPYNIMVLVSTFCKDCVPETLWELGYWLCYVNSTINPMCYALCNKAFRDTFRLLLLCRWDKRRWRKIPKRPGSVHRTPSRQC
Outline: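 Compounds were tested at 15 concentrations in three independent runs. Dye-loaded CHRM1-CHO cells were exposed 5 min at room temperature before stimulation by acetylcholine added at 50nM. Intracellular calcium was read kinetically on FDSS for 3 min.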

[8] = target: Muscarinic acetylcholine receptor M1 (Homo sapiens) (UniProt P11229); assay: Cholinergic receptor muscarinic 1 (CHRM1) small molecule agonists, cell-based qHTS assay (AID 1963589); also: nearly all actives have a fitted effect of over 35% in size
Outline: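 Agonist-mode calcium-flux screen: compounds at 15 concentrations, three independent runs, were pin-transferred onto dye-loaded human CHRM1-CHO cells. Fluorescence was then recorded kinetically every second over minutes.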

[9] = cAMP Responsive Elements (CRE) small molecule agonists, cell-based qHTS assay (AID 1963590)
Outline: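 Agonist mode: compound added to CRE-bla HEK 293T cells (2,000/well, 18 h after plating) for 3 h at 37 C/5% CO2. Reporter activity detected via FRET beta-lactamase substrate, 2 h room-temperature loading.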

[10] = G protein-coupled receptor (GPCR) small molecule agonists, calcium flux assay: HEK293 wild type cell line counter screen (AID 1920065)
Outline: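 Calcium flux counter screen: compound added in agonist mode at 15 concentrations in triplicate to dye-loaded parental HEK293 cells. Fluorescence (480/540) read kinetically for 3 min; ATP served as positive control.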

[11] = p53 small molecule agonists, cell-based qHTS assay with human liver microsomes (AID 1963577);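 also: p53 response element beta-lactamase reporter cells with liver microsomes plus NADPH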
Outline: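 Steps: plate p53RE-bla cells, incubate 5 h at 37 C; add compound in DMSO; add microsomes (0.5 mg/mL final) and NADPH (0.5 mg/mL final); incubate 16 h at 37 C; add LiveBLAzer, 2 h RT; read fluorescence.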

[12] = p53 small molecule agonists, cell-based qHTS assay: qHTS cell viability counter screen (AID 1963581); also: nearly all actives have a fitted effect of over 45% in size
Outline: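 Counter screen read by CellTiter-Glo luminescence (ATP content, 30 min at room temperature), run in the same wells as the beta-lactamase reporter read. HCT-116 p53RE-bla cells saw compounds for 16 h at 37 C.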

[13] = cAMP Responsive Elements (CRE) small molecule antagonists, cell-based qHTS assay (AID 1963591; active = well fitted inhibition curve with a large enough effect in the signal ratio in the repeat runs, not every such curve was filed as active; the % refers to the signal ratio)
Outline: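 Antagonist mode: compounds are added alongside the adenylyl cyclase activator NKH477 (0.25 uM final) to CRE-bla HEK293T cells for 3 h. LiveBLAzer FRET substrate, 2 h at room temperature, reports bla expression.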

[14] = target: Beta-2 adrenergic receptor (Homo sapiens) (UniProt P07550); assay: Adrenergic beta2 receptor (ADRB2) small molecule antagonists, cell-based qHTS assay (AID 1963592); also: series mostly up to about 92 µM; nearly all actives have a fitted effect of over 50% in size
Beta-2 adrenergic receptor (Homo sapiens), sequence (P07550 whole entry, looked up): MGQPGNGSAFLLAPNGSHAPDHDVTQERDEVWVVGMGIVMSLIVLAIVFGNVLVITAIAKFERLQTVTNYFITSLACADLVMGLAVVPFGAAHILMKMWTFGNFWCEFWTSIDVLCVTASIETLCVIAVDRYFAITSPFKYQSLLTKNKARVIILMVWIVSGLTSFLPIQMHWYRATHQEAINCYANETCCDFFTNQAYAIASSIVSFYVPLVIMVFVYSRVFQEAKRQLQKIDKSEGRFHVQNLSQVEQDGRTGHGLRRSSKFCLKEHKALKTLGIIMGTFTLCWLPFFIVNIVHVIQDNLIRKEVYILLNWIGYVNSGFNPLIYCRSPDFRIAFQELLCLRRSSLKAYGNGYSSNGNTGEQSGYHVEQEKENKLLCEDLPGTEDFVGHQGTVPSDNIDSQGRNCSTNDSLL
Outline: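 Assay format: CHO-ADRB2 cells, 18-20hr seeding at 37C/5% CO2, then compound plus 1nM isoproterenol agonist mix for 0.5hr RT. Homogeneous time-resolved fluorescence cAMP detection after 1hr, expressed as 665/615 nm ratio.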

[15] = target: Gonadotropin-releasing hormone receptor (Homo sapiens) (UniProt P30968); assay: Human gonadotropin-releasing hormone receptor (GnRHR) small molecule agonists, calcium flux assay in GnRHR-HEK293 cells (AID 1920063); also: nearly all actives have a fitted effect of over 35% in size; also: potency is read from the fitted curve at half-maximal effect
Gonadotropin-releasing hormone receptor (Homo sapiens), sequence (P30968 whole entry, looked up): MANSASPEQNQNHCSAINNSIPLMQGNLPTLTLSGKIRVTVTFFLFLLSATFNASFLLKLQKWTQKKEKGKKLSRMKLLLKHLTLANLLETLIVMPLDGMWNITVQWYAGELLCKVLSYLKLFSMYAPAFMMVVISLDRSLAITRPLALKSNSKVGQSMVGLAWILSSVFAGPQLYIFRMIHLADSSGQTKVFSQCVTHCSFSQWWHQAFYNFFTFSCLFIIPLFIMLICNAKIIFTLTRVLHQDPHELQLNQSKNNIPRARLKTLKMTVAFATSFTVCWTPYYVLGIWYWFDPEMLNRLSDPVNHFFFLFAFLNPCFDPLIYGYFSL
Outline: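 Agonist mode: compounds at 15 concentrations, in triplicate, went onto calcium dye-loaded GnRHR-HEK293 cells. Intracellular calcium was then followed as 480/540 nm fluorescence at 1 s intervals over 3 min.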

[16] = p53 small molecule agonists, cell-based qHTS assay with rat liver microsomes (AID 1963578)
Outline: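 Metabolic activation is supplied by rat liver microsomes with NADPH (each 0.5 mg/mL final). p53RE-bla cells incubate with compound 16 h at 37 C; reporter activity is measured by LiveBLAzer fluorescence.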

[17] = p53 small molecule agonists, cell-based qHTS assay with rat liver microsomes: qHTS cell viability counter screen (AID 1963580); also: nearly all actives have a fitted effect of over 45% in size
Outline: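 Luminescent ATP readout (CellTiter-Glo, 30 min at room temperature) reports viability of p53RE-bla HCT-116 cells after 16 h at 37 C with test compounds under metabolic activation by rat liver microsomes and NADPH at 0.5 mg/mL final each.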

[18] = target: D(2) dopamine receptor (Homo sapiens) (UniProt P14416); assay: Dopamine D2 receptor (DRD2) small molecule agonists, cell-based qHTS assay (AID 1963594); also: nearly all actives have a fitted effect of over 35% in size
D(2) dopamine receptor (Homo sapiens), sequence (P14416 whole entry, looked up): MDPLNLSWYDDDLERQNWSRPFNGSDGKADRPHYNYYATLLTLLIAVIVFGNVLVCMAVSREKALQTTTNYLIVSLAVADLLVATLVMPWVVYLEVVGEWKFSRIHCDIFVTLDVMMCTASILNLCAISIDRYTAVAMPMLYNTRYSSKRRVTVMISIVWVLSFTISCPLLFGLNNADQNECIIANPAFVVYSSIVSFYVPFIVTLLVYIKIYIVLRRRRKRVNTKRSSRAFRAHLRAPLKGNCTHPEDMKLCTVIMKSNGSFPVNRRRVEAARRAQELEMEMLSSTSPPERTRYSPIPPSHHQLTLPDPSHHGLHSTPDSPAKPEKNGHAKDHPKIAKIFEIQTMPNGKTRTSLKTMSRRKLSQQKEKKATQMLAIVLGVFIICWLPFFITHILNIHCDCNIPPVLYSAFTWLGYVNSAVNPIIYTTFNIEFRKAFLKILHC
Outline: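 HEK293 cells stably expressing DRD2 were cultured 24 h at 37 C, then given Ro20-1724 (0.1 mM final) and compounds for 10 min at room temperature. NKH477 (200nM) was then added for 30 min. cAMP was read by HTRF.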

[19] = target: D(2) dopamine receptor (Homo sapiens) (UniProt P14416); assay: Dopamine D2 receptor (DRD2) small molecule antagonists, cell-based qHTS assay (AID 1963595; active = well fitted inhibition curve with a large enough effect in the signal ratio in the repeat runs, with a control signal flat; the % refers to the signal ratio)
Outline: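 HTRF cAMP read-out at 665 and 620 nm emission (340 nm excitation). Antagonist mode: compounds were tested against 12 nM quinpirole in DRD2-HEK293 cells, with 200 nM NKH477 raising cAMP and 0.1 mM Ro20-1724 blocking its breakdown.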

[20] = target: Beta-2 adrenergic receptor (Homo sapiens) (UniProt P07550); assay: Adrenergic beta2 receptor (ADRB2) small molecule agonists, cell-based qHTS assay (AID 1963593);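 also: CHO cells stably overexpressing human ADRB2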
Outline: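 CHO cells stably over-expressing ADRB2 were plated overnight at 37C, then dosed with compounds plus a stimulation mix containing 100uM IBMX and 25uM Ro-20-1724 for 0.5hr at room temperature. cAMP was measured by HTRF competition, 1hr.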

Measured: Potency

COc1cc(OC)c(OC)cc1C=O
inactive: [1] | [2] | [3] | [4] | [5] | [6] | [7] | [8] | [9]

CC(C)(C)c1cc(O)ccc1O
active: [1] 24.3 µM and 30.6 µM
not listed: [8] | [15] | [16] | [17] | [18] | [19] | [20]
inactive: all other assays above

CC(C)(c1cc(Cl)c(O)c(Cl)c1)c1cc(Cl)c(O)c(Cl)c1
33.4 µM (active) and inactive: [7]
active: [15] 38.9 µM | [3] 40.8 µM
not listed: [1] | [4] | [5] | [6] | [9] | [20]
inactive: all other assays above

S=C=NCc1ccccc1
not listed: [1] | [3] | [8] | [11] | [17] | [20]
inactive: all other assays above

CC(=O)c1cc2c(cc1C)C(C)(C)C(C)CC2(C)C (stereo not given)
not listed: [1] | [5] | [9] | [11] | [20]
inactive: all other assays above

Cc1cc(C(C)(C)c2cc(C)c(O)c(C)c2)cc(C)c1O
inactive: [1] | [2] | [10] | [11] | [7] | [20] | [18]
active: [6] 23.7 µM

COc1cc(OC)nc(NC(=O)NS(=O)(=O)c2ncccc2OCC(F)(F)F)n1
not listed: [5] | [7] | [9] | [11] | [15] | [17]
inactive: all other assays above

Nc1ccc(N=Nc2ccccc2)cc1
inactive: [2] | [10] | [11] | [16] | [17] | [5] | [6] | [7] | [8] | [19]
active: [1] 10.9 µM

CC(Cc1ccc2c(c1)OCO2)NO (stereo not given)
active: [5] 0.91 µM | [6] 1.33 µM
not listed: [1] | [3] | [7] | [11]
inactive: all other assays above

N#CCCC(Br)(C#N)CBr (stereo not given)
inactive: [10] | [11] | [16] | [3] | [17] | [12] | [5] | [7] | [9]
active: [15] 38.9 µM | [2] 54.9 µM

Clc1ccccc1-c1ccccc1Cl
active: [5] 47.9 µM
not listed: [1] | [16] | [20]
inactive: all other assays above

CCOC(=O)N(C)C(=O)CSP(=S)(OCC)OCC
not listed: [1] | [3] | [7] | [13] | [16] | [17] | [20]
inactive: all other assays above
